Screening results as filed in PubChem BioAssay.
DAX1 inh-1 = DAX1 (NR0B1) inhibitors on StAR promoter, primary screen, cell-based, luminescence, SF-1 (NR5A1), full-length DAX-1; HEK293T StAR-luciferase reporter, SF-1/DAX-1 repression relief; inhibition, % at 6.8 µM; hit rate 1.1% among 370,000; AID 652010, 2013;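 active = inhibition above the mean over all tested compounds plus 3 SD, cut at about 3.6% in these data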;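 also: higher inhibition means more luminescence from relief of DAX-1 repression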
SMARCA2 act = SMARCA2 (BRM) function activators, primary screen, cell-based, luminescence, high throughput; AID 652017, 2013; hit rate 1% among 370,000; activation, % at 9.1 µM; MG213 cells, MMTV-luciferase reporter, dexamethasone, overnight; in the data active = activation above about 7.8%
hgDAF12 agonist = H. glycines DAF-12 receptor agonists, primary screen, cell-based, luminescence, HEK293, GAL4 fusion, UAS-luciferase; HEK293 GAL4-hgDAF12 UAS-luciferase reporter, agonist luminescence; normalized to butyrate control; activation, % at 6.8 µM; hit rate 1.8% among 370,000;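 active = activation above a cutoff set at the mean of all screened compounds plus 3 SD, cut at about 10% in these data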
hcDAF-12 act = H. contortus DAF-12 nuclear receptor activators, primary screen, cell-based, luminescence, HEK293, lit1-tk-luc reporter; HEK293 hcDAF-12 lit1-tk-luc reporter; 0% DMSO, 100% Δ7-dafachronic acid; activation, % at 6.8 µM; hit rate 1.4% among 370,000; AID 652067, 2013;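 active = activation above the mean of all tested compounds plus 3 SD, cut at about 5.5% in these data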
ssDAF-12 act = S. stercoralis DAF-12 nuclear receptor activators, primary screen, cell-based, luminescence, HEK293, GRIP1 co-expression, lit1-tk-luc. Nuclear hormone receptor DAF-12 (Strongyloides stercoralis). activation, % at 6.8 µM. HEK293 ssDAF-12/GRIP1 lit1-tk-luc reporter; % of 3 µM dafachronic acid response. hit rate 1% among 370,000. AID 652126, 2013;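 active = activation above the mean over all tested compounds plus 3 SD, cut at about 0.9% in these data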
DAX1 inh-2 = DAX1 (NR0B1) inhibitors, primary screen, cell-based, HEK293, Gal4-DAX1, luciferase luminescence | AID 504766, 2011 | HEK293 Gal4-DAX1 luciferase reporter | Nuclear receptor subfamily 0 group B member 1 (Homo sapiens), P51843 | inhibition, % at 6.75 µM | hit rate 0.99% among 340,000;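 active = inhibition above the mean over all tested compounds plus 3 SD, cut at about 4.2% in these data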;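 also: inhibition shows as a rise in luminescence from relieved DAX1 repression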
Target sequence (P51843 207-470 limits assumed): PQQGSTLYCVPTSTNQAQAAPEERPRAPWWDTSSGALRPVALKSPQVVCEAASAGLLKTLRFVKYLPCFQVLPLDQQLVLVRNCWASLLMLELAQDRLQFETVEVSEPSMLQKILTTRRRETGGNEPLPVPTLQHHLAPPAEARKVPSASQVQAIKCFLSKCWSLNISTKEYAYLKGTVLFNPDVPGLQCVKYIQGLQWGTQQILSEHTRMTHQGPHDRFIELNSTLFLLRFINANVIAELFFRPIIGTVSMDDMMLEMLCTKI
Of the large screens only hits and unclear results are named; the others gave an inactive call. This is a sample that favours compounds with a hit; in the whole collection about 4.8% have one here.

CC(C)(C)S(=O)(=O)N1Cc2cc(CO)ccc2[C@H]1CCO	none (no result: DAX1 inh-2)
Cc1nc2ccc(NC(=S)NC3CCCCC3)cc2nc1C	DAX1 inh-2 6.6
COc1ccc(-c2nc3n(c2C)CCC3)cc1	none
COc1ccc(OCC(C)CN2CCC(C(O)(c3ccccc3)c3ccccc3)CC2)cc1 (stereo not given)	none (no result: DAX1 inh-2)
C(=C\c1ccccc1)/C=N/N1CCN(c2ccccn2)CC1	hgDAF12 agonist 11
CCNC(=S)NNC(=O)CSc1nc2ccccc2c(=O)n1-c1ccc(Cl)cc1	none (no result: DAX1 inh-2)
O=C(c1cc(Cl)cc(Cl)c1)N1CC[C@H]2[C@H](CCCN2Cc2ccccc2)C1	none (no result: DAX1 inh-2)
O=C(NC1CCCCC1)c1ccc(-c2cn[nH]c2)c2ccoc12	hgDAF12 agonist 12.7 (no result: DAX1 inh-2)
O=C(O)/C=C/C(=O)Nc1ccc(-n2nccc2C(F)(F)F)cc1	DAX1 inh-2 4.2
COc1ccccc1CCn1cnc(-c2ccc(Cl)cc2)c1CC(C)C	none (no result: DAX1 inh-2)
CC(=O)N(Cc1ccccc1)c1nccs1	none (no result: DAX1 inh-2)
COc1cccc(NC(=O)CSc2nnc(-c3ccc(C)cc3)o2)c1	DAX1 inh-1 6.5, hgDAF12 agonist 11.2, DAX1 inh-2 6.1
Cc1ccc(O)c(C2=Nc3ccccc3N=C(c3ccc([N+](=O)[O-])cc3)C2)c1	ssDAF-12 act 1.0
CCC1=NN2C(=N)/C(=C\c3cccn3-c3cccc(Cl)c3)C(=O)N=C2S1	none
COc1ccc(NC(=S)N2CCC(c3ccccc3)C2)cc1 (stereo not given)	hgDAF12 agonist 11.9
Fc1ccc(CNC2CCN(Cc3ccccc3)CC2)cc1	none
CCOC(=O)c1csc(NC(=O)C2CCCN(S(=O)(=O)c3ccc([N+](=O)[O-])cc3)C2)n1 (stereo not given)	none (no result: DAX1 inh-2)
CCOC(=O)[C@@]12CN(C(=O)OC(C)(C)C)CC=C1N(Cc1ccc(OC)cc1)C(=O)[C@H]2CC(=O)NCc1cccs1	none (no result: DAX1 inh-2)
COC(=O)CCN(C(=O)c1cccc(OC(C)=O)c1)c1ccccn1	DAX1 inh-2 4.5
CC1(C)CC(=O)C(CC(=O)NC2CCCc3ccccc32)C(=O)C1 (stereo not given)	DAX1 inh-2 6.1
C#CCOCCOCCOCCNc1nc(N2CCN(C(=O)[C@H](CCCCN)n3cc(CN)nn3)CC2)nc(N2CCN(C(=O)[C@H](CCCCN)n3cc([C@@H](N)CC(N)=O)nn3)CC2)n1	none
Cc1ccc(-n2c(CNc3cccc(Cl)c3)n[nH]c2=S)cc1	none
CC(=O)Nc1ccc2nc(NC(=O)c3ccc([N+](=O)[O-])o3)sc2c1	none
COc1ccc(C(c2c(NC(C)=O)sc3c2CCCC3)N2CCN(CCO)CC2)cc1OC (stereo not given)	none
CC(NC(=O)Cn1cc(Br)c([N+](=O)[O-])n1)c1ccccc1 (stereo not given)	DAX1 inh-2 4.3
Cc1ccccc1NC(=O)c1ccc2c(c1)OCCO2	none
CCC(=O)Nc1ccc(NC(=O)CCc2ccccc2)cn1	none
O=C(NC1CCCCN(Cc2cccc(Cl)c2)C1=O)c1ccc(COc2ccccc2)cc1 (stereo not given)	none (no result: DAX1 inh-2)
COC(=O)C1=C(C)N(C)C(=NCc2ccccc2C(F)(F)F)NC1c1ccc(Cl)cc1 (stereo not given)	none (no result: DAX1 inh-2)
NC(=O)C1CCN(C(=O)Nc2csc3ccccc23)CC1	ssDAF-12 act 1.0 (no result: DAX1 inh-2)
CCCCNC(=S)N(CCN(CC)CC)Cc1cc2cc3c(cc2[nH]c1=O)OCCO3	DAX1 inh-2 4.3
COc1ccc(-c2cc(C(=O)O)c(C)o2)cc1OC	none
CC1=NN(C(N)=S)C(=O)C1N=Nc1cccc([N+](=O)[O-])c1 (stereo not given)	DAX1 inh-2 6.8
COc1cccc(/C=C2\CCc3ccccc3C2=O)c1	hgDAF12 agonist 13.6
Cc1csc(NC(=O)c2ccc(COc3ccccc3F)o2)n1	none (no result: DAX1 inh-2)
COc1ccc(-c2cc3nc(C)n(N)c(=O)c3s2)cc1	none
COc1ccc(C(C(=O)Nc2ccc(F)cc2)N2CCN(CC(=O)N3CCCC3)CC2)cc1 (stereo not given)	DAX1 inh-1 4.2 (no result: DAX1 inh-2)
CCCCCCC1(C)NC(=S)N(c2ccccc2)N1 (stereo not given)	ssDAF-12 act 5.7
